Experimental data: PubChem BioAssay (EPA / NIEHS)
Where a structure was tested more than once in an assay, its records may differ in their call. Activity calls are given as the source filed them. The calls were made as follows: active = hit-call score of the fitted dose curve at least 0.9, where 1 is the maximum; inactive = score below 0.9.

Experiment: CCTE_Shafer_MEA_acute_cross_correlation_area: CCTE's Neural Acute Assay for Area of Cross Correlation, Shafer Lab (AID 2284024);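 also: curves fitted for loss of cross-correlation area so actives lower synchrony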
Experimental: CCTE_Shafer_MEA_acute assay is conducted using Axion Biosystems 48 well microelectrode array (MEA) plates and Maestro recording system. Each well of the MEA plate contains a grid of 16 microelectrodes embedded in the culture surface. Electrically active cells, such as neurons, can be cultured over the electrodes, and electrical activity in these cells can be recorded extracellularly. The spontaneous firing of neurons is captured from each electrode on a microsecond timescale providing both temporally and spatially precise data. […] The CCTE_Shafer_MEA_acute assay uses primary cultures of rat cortical neurons. As these cultures mature over time, neural networks develop functional activity and form cohesive networks in which electrical activity can be highly coordinated. Baseline 40-minute recordings are made on days post-plating 13 or 15, followed by a secondary 40-minute recording after chemical exposure.CCTE_Shafer_MEA_acute_cross_correlation_area is a component of the CCTE_Shafer_MEA_acute assay. It measures the area under the well-wide pooled inter-electrode cross-correlation of action potential firing (not normalized to auto-correlations) within a window centered around 0 for the phase lag during a recording in a microelectrode array (MEA) using Axion Biosystems Maestro 768 channel amplifier with the AxIS adaptive spike detector. The recordings before and after chemical treatment are used to calculate a percent change in the cross correlation area in each well.Data from the assay component CCTE_Shafer_MEA_acute_cross_correlation_area was analyzed into 1 assay endpoint. This assay endpoint, CCTE_Shafer_MEA_acute_cross_correlation_area, was analyzed in the negative analysis fitting direction relative to DMSO as the negative control and baseline of activity. Using a type of functional reporter, gain or loss-of-signal activity can be used to understand electrical activity.
Spontaneous activity in the cortical cultures was recorded using an Axion Biosystems Maestro 768 channel amplifier and Axion Integrated Studios (AxIS) v1.8 (or later) software. The amplifier recorded from all channels simultaneously (gain = 1200 x; sampling rate = 12.5 kHz/channel): raw signals were filtered with a Butterworth band-pass filter (300-5000 Hz), which filters out slower local field potentials leaving only fast potentials, i.e., "spikes", arising from extracellular currents associated with action potentials (Pine 2006; Wheeler and Nam 2011). On-line spike detection of filtered signals was conducted with the AxIS adaptive spike detector, using a threshold of 8x the root mean squared (rms) noise on each channel. Any electrodes with rms noise levels greater than 5 uV were grounded (e.g., no data were recorded). Once grounded, an electrode was grounded for the duration of the experiment. All recordings were conducted at 37 C. Wells were deemed usable if on the day of the exposure >/= 10 electrodes were active (defined as >/= 5 spikes/min). On DIV 13 or 15, a minimum of three wells from one cortical culture preparation were treated with each compound (0.03-40 uM). Prior to recording baseline activity, each mwMEA plate was placed in the Maestro at 37 C and allowed to sit for 20 min while firing rates stabilized. Baseline activity (40 min) was recorded before the addition of each compound. An additional 40 min of spontaneous activity was recorded in the presence of each compound. Changes in network parameters relative to baseline were assessed following compound treatment.

| SMILES | outcome | AC50 |
| --- | --- | --- |
| COc1ccc(CO)cc1 | inactive | – |
| Cc1ccc(OP(=O)(Oc2ccc(C)cc2)Oc2ccc(C)cc2)cc1 (tested in a mixture with another compound) | inactive | – |
| Oc1ccc(C2(c3ccc(O)cc3)c3ccccc3-c3ccccc32)cc1 | – | 25.2 nM (active) |
| C#CCN(C)[C@H](C)Cc1ccccc1 | inactive | – |
| CC1(C)[C@H](C=C(Cl)Cl)[C@@H]1C(=O)O[C@@H](C#N)c1cccc(Oc2ccccc2)c1 | – | 170 nM (active) |
| O=[N+]([O-])O | inactive | 230 nM (active) |
| [Cd+2].[Cl-].[Cl-] | inactive | – |
| CC1(C)[C@@H](C=C(Cl)Cl)[C@@H]1C(=O)O[C@@H](C#N)c1ccc(F)c(Oc2ccccc2)c1 | – | 208 nM (active) |
| c1cc[n+]2c(c1)-c1cccc[n+]1CC2 | inactive | – |
| CCCC[N+](CCCC)(CCCC)CCCC | – | 9.53 nM (active) |
| CP(=O)(O)CCC(N)C(=O)O (stereo unspecified) | inactive | – |
| CC1(C)[C@H](C(=O)O[C@H](C#N)c2cccc(Oc3ccccc3)c2)[C@@H]1C=C(Br)Br | – | 203 nM (active) |
| O=c1c2ccccc2c(=O)c2c1cc(Cl)c1[nH]c3c([nH]c12)c(Cl)cc1c(=O)c2ccccc2c(=O)c13 | inactive | – |
| O=C(O)CNCP(=O)(O)O | inactive | – |
| CP(=O)(O)CC[C@H](N)C(=O)O | inactive | – |
